{"source": "PubChem BioAssay (NCI)", "key": {"[1]": {"assay": "NCI Yeast Anticancer Drug Screen. Data for the rad52 strain (AID 147);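 further: 0% = growth of vehicle-treated control cultures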", "details": "S. cerevisiae rad52 mutant growth inhibition, hits give high values", "procedure,_shortened": "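Yeast strain carrying a DNA damage repair alteration was exposed to test compounds. Growth inhibition was measured relative to vehicle-treated controls.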"}, "[2]": {"assay": "NCI Yeast Anticancer Drug Screen. Data for the wt1 strain (AID 149);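 further: 0% = growth of vehicle-treated wt1 cultures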", "details": "S. cerevisiae wt1 strain (SPY 50644) growth inhibition, hits give high values", "procedure,_shortened": "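The wt1 strain was treated with compounds, and growth was compared with vehicle-treated cultures to give inhibition.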"}, "[3]": {"assay": "NCI Yeast Anticancer Drug Screen. Data for the rad50EPP+ strain (AID 151);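 further: 0% = growth of vehicle-treated control cultures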", "details": "S. cerevisiae rad50 mutant strain, hits give high values", "procedure,_shortened": "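Yeast strain carrying rad50 alteration (rad50EPP+) exposed to compounds; growth inhibition measured relative to vehicle-treated controls.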"}, "[4]": {"assay": "NCI Yeast Anticancer Drug Screen. Data for the rad50 strain (AID 155);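 further: 0% = growth of vehicle-only cultures of the same strain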", "details": "S. cerevisiae rad50 strain growth inhibition, hits give high values", "procedure,_shortened": "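Cells are treated with compound, grown, and their growth is then scored against vehicle-only cultures of the same repair-deficient yeast strain.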"}, "[5]": {"assay": "NCI Yeast Anticancer Drug Screen. Data for the mec2-1 strain (AID 157)", "details": "S. cerevisiae mec2-1 strain, hits give high values", "procedure,_shortened": "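mec2-1 yeast strain, carrying an alteration in DNA damage repair or cell cycle control, was exposed to compounds; growth inhibition was measured relative to vehicle-treated controls.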"}, "[6]": {"assay": "NCI Yeast Anticancer Drug Screen. Data for the rad14 strain (AID 159);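 further: 0% = growth of vehicle-treated control cultures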", "details": "S. cerevisiae rad14 strain growth inhibition, hits give high values", "procedure,_shortened": "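Readout: yeast growth inhibition, referenced to vehicle-only cultures. Strain bears a defined alteration in DNA damage repair.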"}, "[7]": {"assay": "NCI Yeast Anticancer Drug Screen. Data for the sgs1 mgt1 strain (AID 161);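 further: 0% = growth of cultures given vehicle only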", "details": "S. cerevisiae sgs1 mgt1 strain, hits give high values", "procedure,_shortened": "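Yeast cells carrying a defined DNA-repair defect were exposed to test compounds. Growth inhibition was measured relative to vehicle-treated controls.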"}, "[8]": {"assay": "NCI Yeast Anticancer Drug Screen. Data for the CLN2oe strain (AID 163);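 further: 0% = growth of vehicle-only control cultures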", "details": "S. cerevisiae CLN2oe strain, hits give high values", "procedure,_shortened": "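Yeast cells carrying a defined cell-cycle control alteration were exposed to test compounds. Growth inhibition was scored against vehicle-treated control cultures.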"}, "[9]": {"assay": "NCI Yeast Anticancer Drug Screen. Data for the bub3 strain (AID 167)", "details": "S. cerevisiae bub3 mutant strain, hits give high values", "procedure,_shortened": "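Part of a panel of yeast mutants defective in DNA damage repair or cell cycle regulation. Each strain is grown with compound, and inhibition is calculated relative to solvent-treated cultures.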"}, "[10]": {"assay": "NCI Yeast Anticancer Drug Screen. Data for the wt2 strain (AID 169);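 further: 0% = growth of vehicle-treated yeast cultures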", "details": "S. cerevisiae wt2 strain growth inhibition, hits give high values", "procedure,_shortened": "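Yeast cells were exposed to test compounds, and growth inhibition was measured relative to vehicle-treated controls.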"}, "[11]": {"assay": "NCI Yeast Anticancer Drug Screen. Data for the mlh1 strain (AID 171);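 further: 0% = growth of vehicle-treated control cultures of the same strain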", "details": "S. cerevisiae mlh1 strain growth inhibition, hits give high values", "procedure,_shortened": "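Yeast carrying a defined genetic alteration in DNA damage repair or cell cycle control were exposed to test compounds. Growth inhibition was measured relative to vehicle-treated controls.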"}, "[12]": {"assay": "NCI Yeast Anticancer Drug Screen. Data for the sgs1 strain (AID 173);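 further: 0% = growth of vehicle-only control cultures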", "details": "S. cerevisiae sgs1 mutant, hits give high values", "procedure,_shortened": "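Yeast mutant strains carrying defined defects in DNA damage repair or cell cycle control were exposed to test compounds. Growth inhibition was scored against vehicle-treated controls.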"}, "[13]": {"assay": "NCI Yeast Anticancer Drug Screen. Data for the mlh1 rad18 strain (AID 175)", "details": "S. cerevisiae mlh1 rad18 strain growth inhibition, hits give high values", "procedure,_shortened": "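Growth inhibition of the yeast strain was measured after compound exposure and expressed relative to vehicle-treated controls. The strain carries defined defects in DNA damage repair.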"}, "[14]": {"assay": "NCI Yeast Anticancer Drug Screen. Data for the rad18 strain (AID 177)", "details": "S. cerevisiae rad18 mutant growth inhibition, hits give high values", "procedure,_shortened": "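Yeast carrying a defined DNA damage repair alteration were exposed to compounds. Growth inhibition was expressed relative to vehicle-treated controls.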"}, "[15]": {"details": "at 5.0 µM (retest, dose inferred, filed as 0.5)"}, "[16]": {"details": "at 50.0 µM (retest, dose inferred, filed as 5.0)"}}, "note": "This is part of a sample that, as a whole, favours compounds with a hit. Of some 79,000 tested, about 15% had one in any assay. Values without a mark were called inactive. Activity calls are given as the source filed them. No stated cut-off is given here; in the data, active means growth inhibition above about 70%; inactive means the rest.", "data": [{"molecule": "CC(=O)OC1CCC2(C)C(=CCC3C4CCC5(OC6CC(C)CN(C(C)=O)C6C5C)C(C)=C4C(=O)C32)C1", "note": "(stereo not given)", "values": [{"measurement": "growth inhibition", "setting": "[1]; at 1.2 µM", "value": 18, "unit": "%"}, {"measurement": "growth inhibition", "setting": "[1]; at 3.7 µM", "value": 12, "unit": "%"}, {"measurement": "growth inhibition", "setting": "[1]; at 11.0 µM", "value": 57, "unit": "%"}, {"measurement": "growth inhibition", "setting": "[1]; at 33.0 µM", "value": "97% (active)"}, {"measurement": "growth inhibition", "setting": "[1]; at 100.0 µM", "value": "96% (active)"}, {"measurement": "growth inhibition", "setting": "[2]; at 1.2 µM", "value": 2, "unit": "%"}, {"measurement": "growth inhibition", "setting": "[2]; at 3.7 µM", "value": 2, "unit": "%"}, {"measurement": "growth inhibition", "setting": "[2]; at 11.0 µM", "value": 28, "unit": "%"}, {"measurement": "growth inhibition", "setting": "[2]; at 33.0 µM", "value": "97% (active)"}, {"measurement": "growth inhibition", "setting": "[2]; at 100.0 µM", "value": "94% (active)"}, {"measurement": "growth inhibition", "setting": "[3]; at 1.2 µM", "value": -39, "unit": "%"}, {"measurement": "growth inhibition", "setting": "[3]; at 3.7 µM", "value": -28, "unit": "%"}, {"measurement": "growth inhibition", "setting": "[3]; at 11.0 µM", "value": -7, "unit": "%"}, {"measurement": "growth inhibition", "setting": "[3]; at 33.0 µM", "value": 6, "unit": "%"}, {"measurement": "growth inhibition", "setting": "[3]; at 100.0 µM", "value": -1, "unit": "%"}, {"measurement": "growth inhibition", "setting": "[4]; at 1.2 µM", "value": -49, "unit": "%"}, {"measurement": "growth inhibition", "setting": "[4]; at 3.7 µM", "value": -31, "unit": "%"}, {"measurement": "growth inhibition", "setting": "[4]; [15]", "value": 0, "unit": "%"}, {"measurement": "growth inhibition", "setting": "[4]; at 11.0 µM", "value": 61, "unit": "%"}, {"measurement": "growth inhibition", "setting": "[4]; at 33.0 µM", "value": "94% (active)"}, {"measurement": "growth inhibition", "setting": "[4]; [16]", "value": "96% (active)"}, {"measurement": "growth inhibition", "setting": "[4]; at 50.0 µM", "value": "83.2% (active)"}, {"measurement": "growth inhibition", "setting": "[4]; at 100.0 µM", "value": "95% (active)"}, {"measurement": "growth inhibition", "setting": "[5]; at 1.2 µM", "value": -32, "unit": "%"}, {"measurement": "growth inhibition", "setting": "[5]; at 3.7 µM", "value": -32, "unit": "%"}, {"measurement": "growth inhibition", "setting": "[5]; [15]", "value": -9, "unit": "%"}, {"measurement": "growth inhibition", "setting": "[5]; at 11.0 µM", "value": 3, "unit": "%"}, {"measurement": "growth inhibition", "setting": "[5]; at 33.0 µM", "value": "96% (active)"}, {"measurement": "growth inhibition", "setting": "[5]; [16]", "value": "98% (active)"}, {"measurement": "growth inhibition", "setting": "[5]; at 50.0 µM", "value": 68.4, "unit": "%"}, {"measurement": "growth inhibition", "setting": "[5]; at 100.0 µM", "value": "89% (active)"}, {"measurement": "growth inhibition", "setting": "[6]; at 1.2 µM", "value": -30, "unit": "%"}, {"measurement": "growth inhibition", "setting": "[6]; at 3.7 µM", "value": -17, "unit": "%"}, {"measurement": "growth inhibition", "setting": "[6]; at 11.0 µM", "value": 50, "unit": "%"}, {"measurement": "growth inhibition", "setting": "[6]; at 33.0 µM", "value": "96% (active)"}, {"measurement": "growth inhibition", "setting": "[6]; at 100.0 µM", "value": "89% (active)"}, {"measurement": "growth inhibition", "setting": "[7]; [15]", "value": 7, "unit": "%"}, {"measurement": "growth inhibition", "setting": "[7]; [16]", "value": "96% (active)"}, {"measurement": "growth inhibition", "setting": "[7]; at 50.0 µM", "value": 69.4, "unit": "%"}, {"measurement": "growth inhibition", "setting": "[8]; at 1.2 µM", "value": 1, "unit": "%"}, {"measurement": "growth inhibition", "setting": "[8]; at 3.7 µM", "value": -12, "unit": "%"}, {"measurement": "growth inhibition", "setting": "[8]; at 11.0 µM", "value": 41, "unit": "%"}, {"measurement": "growth inhibition", "setting": "[8]; at 33.0 µM", "value": "98% (active)"}, {"measurement": "growth inhibition", "setting": "[8]; at 100.0 µM", "value": "92% (active)"}, {"measurement": "growth inhibition", "setting": "[9]; at 1.2 µM", "value": -2, "unit": "%"}, {"measurement": "growth inhibition", "setting": "[9]; at 3.7 µM", "value": -23, "unit": "%"}, {"measurement": "growth inhibition", "setting": "[9]; [15]", "value": 32, "unit": "%"}, {"measurement": "growth inhibition", "setting": "[9]; at 11.0 µM", "value": 24, "unit": "%"}, {"measurement": "growth inhibition", "setting": "[9]; at 33.0 µM", "value": "96% (active)"}, {"measurement": "growth inhibition", "setting": "[9]; [16]", "value": "98% (active)"}, {"measurement": "growth inhibition", "setting": "[9]; at 50.0 µM", "value": "81.2% (active)"}, {"measurement": "growth inhibition", "setting": "[9]; at 100.0 µM", "value": "95% (active)"}, {"measurement": "growth inhibition", "setting": "[10]; at 1.2 µM", "value": -9, "unit": "%"}, {"measurement": "growth inhibition", "setting": "[10]; at 3.7 µM", "value": -4, "unit": "%"}, {"measurement": "growth inhibition", "setting": "[10]; at 11.0 µM", "value": 53, "unit": "%"}, {"measurement": "growth inhibition", "setting": "[10]; at 33.0 µM", "value": "97% (active)"}, {"measurement": "growth inhibition", "setting": "[10]; at 100.0 µM", "value": 59, "unit": "%"}, {"measurement": "growth inhibition", "setting": "[11]; at 1.2 µM", "value": -17, "unit": "%"}, {"measurement": "growth inhibition", "setting": "[11]; at 3.7 µM", "value": -21, "unit": "%"}, {"measurement": "growth inhibition", "setting": "[11]; at 11.0 µM", "value": 51, "unit": "%"}, {"measurement": "growth inhibition", "setting": "[11]; at 33.0 µM", "value": "96% (active)"}, {"measurement": "growth inhibition", "setting": "[11]; at 100.0 µM", "value": "90% (active)"}, {"measurement": "growth inhibition", "setting": "[12]; at 1.2 µM", "value": -10, "unit": "%"}, {"measurement": "growth inhibition", "setting": "[12]; at 3.7 µM", "value": -9, "unit": "%"}, {"measurement": "growth inhibition", "setting": "[12]; at 11.0 µM", "value": 54, "unit": "%"}, {"measurement": "growth inhibition", "setting": "[12]; at 33.0 µM", "value": "96% (active)"}, {"measurement": "growth inhibition", "setting": "[12]; at 100.0 µM", "value": "93% (active)"}, {"measurement": "growth inhibition", "setting": "[13]; [15]", "value": -10, "unit": "%"}, {"measurement": "growth inhibition", "setting": "[13]; [16]", "value": "98% (active)"}, {"measurement": "growth inhibition", "setting": "[13]; at 50.0 µM", "value": "76.8% (active)"}, {"measurement": "growth inhibition", "setting": "[14]; at 1.2 µM", "value": -1, "unit": "%"}, {"measurement": "growth inhibition", "setting": "[14]; at 3.7 µM", "value": 15, "unit": "%"}, {"measurement": "growth inhibition", "setting": "[14]; at 11.0 µM", "value": "75% (active)"}, {"measurement": "growth inhibition", "setting": "[14]; at 33.0 µM", "value": "96% (active)"}, {"measurement": "growth inhibition", "setting": "[14]; at 100.0 µM", "value": "95% (active)"}]}]}
